# The list is not random: actives were taken first. Their share in the collection is about 15%.
# Pf growth 48h: P. falciparum growth inhibition at 48 hours (one generation). P. falciparum luciferase growth in erythrocytes, 48 h. Potency, µM (top dose mostly 28.7 µM), for inactives: top-dose activity change, negative = inhibition, actives largely listed as inhibitors. 310,000 tested, 5.9% active. AID 504832; note: potency is the fitted concentration of half-maximal effect; % is set by controls: 0 for no effect and ±100 for the full control effect
#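 Compounds are pin-transferred into medium, infected erythrocytes (2% hematocrit, 0.1% parasitemia final) are added, and plates sit one parasite generation at 37 C in 5% CO2. Detection reagent is then added and luminescence measured.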
# Pf growth 96h: P. falciparum growth inhibition at 96 hour, primary screen for plastid delayed-death inhibitors | AID 504834 | P. falciparum luciferase reporter growth, 96 h | Potency, µM (top dose mostly 28.7 µM), inactives show at the top dose activity change, negative = inhibition, actives largely listed as inhibitors | 320,000 tested, 6.9% active; note: potency is the fitted concentration of half-maximal effect; % is set by controls: 0 for no effect and ±100 for the full control effect
#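 Infected RBCs, 2% Hct / 0.05% parasitemia final; luciferase-reporter P. falciparum; cpd 96 h, 37 C, 5% CO2; luciferase detection reagent; luminescence.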
# HCV inh: blocks hepatitis C virus. AID 651820. Huh7.5.1 HCVcc-Cre infection, luciferase reporter, 44 h. Potency, µM (top dose mostly 41.8 µM), without a hit: top-dose activity change, negative = inhibition, actives largely listed as inhibitors. 340,000 tested, 3.4% active; note: potency is the fitted concentration of half-maximal effect; % is set by controls: 0 for no effect and ±100 for the full control effect
#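 A cell-based infection assay in which seeded cells (1,000 per well) receive test compound after 4 h, are inoculated with HCVcc-Cre at approximately 0.5 moi, and are incubated 44 h before luminescence detection.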
# HCMV inh: human cytomegalovirus inhibition; HFF cells, HCMV-luciferase reporter, 72 h; stronger effect = lower value; activity change, negative = inhibition, % at 57.5 µM; 410,000 tested, 4.5% active; AID 1259415; in the data active = activity change below about -60%; inconclusive = no clear call, values can overlap the other calls; inactive = above about -39%; note: % is set by controls: 0 for no effect and ±100 for the full control effect
#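 Inhibition of viral replication was scored as loss of reporter luminescence in HFFs infected with HCMV-luciferase (MOI 1 PFU/cell) for 72 h; compounds tested at 2 doses, normalized to buffer and Salinomycin controls.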
# Sm TGR block: S. mansoni TGR enzyme inhibition; Q962Y6; purified TGR, DTNB reduction, TNB absorbance 405 nm; Potency, µM (highest dose often 114 µM), inactives show top-dose activity change, negative = inhibition, actives largely listed as inhibitors; 360,000 tested, 3% active; AID 485364; note: potency is the fitted concentration of half-maximal effect; % is set by controls: 0 for no effect and ±100 for the full control effect; nearly all actives have a fitted effect of over 60% in size
#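 First, TGR (20 nM dispensed) and NADPH were mixed with compound. Second, a 15 min room-temperature incubation followed. Third, further NADPH and then DTNB were added to start the reaction. Finally, TNB absorbance was monitored kinetically.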
# SARS PLP yeast: blocks SARS-CoV papain-like protease in a yeast assay. 330,000 tested, 0.19% active. S. cerevisiae expressing SARS-CoV PLpro, growth rescue. Potency, µM (series often up to 32.9 µM), for the others: top-dose activity, positive = growth rescue, actives largely listed as activators. AID 485353; calls by dose curve; note: potency is the fitted concentration of half-maximal effect; 0% is about no effect; nearly all actives have a fitted effect of over 55% in size
# Active calls of the source: *; ? = inconclusive; / = no result shown; [ ] = remark or other dose. Unless noted, calls come from the whole dose curve; as a rule, active = well fitted curve in the direction sought with a large enough effect; inconclusive = small, poorly fitted or top-dose-only effect, or another doubt; inactive = no such curve, though single readings can be large; an effect the other way counts as inactive or inconclusive.
SMILES,Pf growth 48h,Pf growth 96h,HCV inh,HCMV inh,Sm TGR block,SARS PLP yeast
CCOC(=O)c1c(C)n(C(=O)c2ccco2)c(=O)n1C(=O)c1ccco1,17.5%,17.2%,14.5%,25.1,35.5µM*,1.0%
Cc1cc(C)c2c(CC(=O)Nc3ccc(S(=O)(=O)N4CCCCC4)cc3)coc2c1,/,/,/,-27.7,11.6%,/
O=S(=O)(Nc1ccc(-c2ccc(N3CCCCCC3)nn2)cc1)c1ccc(C(F)(F)F)cc1,/,/,/,20.9,-6.6%,/
O=C(COC(=O)/C=C/c1ccco1)NCc1ccccc1,11.6%,20.6%,14.4%,1.2,-1.4%,-6.2%
O=C(c1ccc(F)cc1F)N1CCC(c2noc(-c3ccc(S(=O)(=O)N4CCCC4)cc3)n2)CC1,/,/,/,-1.4,2.4%,/
CCCC(=O)Nc1ccc2c(c1)c1ccccc1n2CC,3.1%,95.2%,?,?,-1.0%,1.9%
N#C/C(=C(/O)c1ccc(Cl)cc1)c1nc2ccccc2[nH]1,22.6%,9.9%,5.6%,-29.5,-4.1%,-0.8%
CCCCNC(=O)C1CCN(Cc2ccc(OCc3ccccc3)c(OC)c2)CC1,72.4%,-19.9%,?,140.7,-1.4%,2.7%
C[C@@H]1CCCCO[C@@H](CN(C)C(=O)Nc2ccc(F)cc2)[C@@H](C)CN([C@H](C)CO)C(=O)c2cc(NC(=O)Nc3ccc4c(c3)OCO4)ccc2O1,/,/,/,-0.3,/,/
Cc1ccc(S(=O)(=O)N2CCCCC2)cc1NCC(=O)Nc1ccc(Br)cc1F,/,/,/,-85.8*,/,/
Cc1ccc(-c2cc(C(=O)Nc3cccc(S(=O)(=O)N(C)C)c3)c3ccccc3n2)o1,?,?,?,-31.1,22.4µM*,-0.8%
Cc1ccc(-c2nc(CCNC(=O)c3ccco3)cs2)cc1,?,?,10µM*,-25.8,-6.0%,3.6%
COc1cccc(CNC(=O)C2CCCN(S(=O)(=O)N(C)c3ccc(F)cc3)C2)c1OC (stereo unspecified),/,/,/,-71.5*,5.6%,/
COc1ccc(NC(NC(=O)c2cccnc2)C(Cl)(Cl)Cl)cc1 (stereo unspecified),-16.3%,36.5%,13.5%,-85.2*,-16.9%,-0.6%
CC(=O)c1c(NC(=O)c2ccccc2)[nH]c(-c2ccccc2)nc1=S,?,15.7%,0.8%,-84.2*,0.4%,6.9%
CC1CCN(CC(O)COC2CC(C)CCC2C(C)C)CC1 (stereo unspecified),11.7µM*,?,-23.9%,?,/,-1.0%
CN(C)S(=O)(=O)c1ccc(Cl)c(NC(=O)COC(=O)/C=C/c2ccco2)c1,42.4%,14.2%,-6.4%,73.8,35.5µM*,-2.2%
CCCOc1ccc(C(=O)NCCC(=O)NCCCC(=O)O)cc1,1.4%,-22.8%,?,0.0,12.5%,-0.7%
O=C(O)c1cc(-c2ccco2)nn1-c1cccc(Cl)c1,-4.9%,12.6%,7.9%,27.8,63.1µM*,7.1%
CCCOC(=O)C1=C(C)NC2=C(C(=O)CCC2)C1c1cccc(OC)c1OC (stereo unspecified),13.8%,8.28µM*,2.3%,-30.6,7.1%,-0.6%
Cc1c(C)n(CCCN(C)C)c2ncnc(Nc3ccccc3)c12,17.9%,3.7%,?,33.2,-6.6%,-0.1%
CCOC(=O)c1cccc(C(=O)OCC)n1,11.2%,3.2%,24.9%,-5.0,4.1%,-1.0%
O=C(CCc1nc2ccccc2c(=O)[nH]1)Nc1ccccc1N1CCCC1,?,-3.3%,19.6%,-24.5,-11.7%,/
CC(C)Cc1nc2sc3c(NCc4ccco4)ncnc3c2c2c1COC(C)(C)C2,?,?,?,-29.6,-2.8%,-4.4%
CC(OC(=O)c1nc(Cl)ccc1Cl)C(=O)Nc1ccc2c(c1)OCCO2 (stereo unspecified),?,23.0%,6.7%,10.8,0.3%,7.3%
SMILES,Pf growth 48h,Pf growth 96h,HCV inh,HCMV inh,Sm TGR block,SARS PLP yeast
COc1ccccc1/C=C/C(=O)Nc1cccnc1Cl,40.9%,47.4%,-26.7%,60.3,6.1%,0.7%
Cc1cc(-c2nnc(CCC(=O)N(C)C(C)c3cccs3)o2)no1 (stereo unspecified),14.7%,1.7%,0.0%,-15.3,-1.9%,-0.7%
Cc1ccc(N(C(=O)c2sc(C)nc2C)C(C(=O)NCc2ccco2)c2ccccc2)cc1 (stereo unspecified),?,?,-9.9%,?,-12.4%,0.7%
COC(=O)C1=CN(c2cc(C)cc(C)c2)C=C(C(=O)OC)C1c1cccc(F)c1,11.7µM*,?,14.0%,7.5,0.0%,-0.6%
CCC[n+]1c2ccccc2cc2ccccc21,/,?,?,-70.0*,?,-2.5%
COCCn1c(SCC(=O)Nc2ccc(F)c(Cl)c2)nc2c(oc3ccccc32)c1=O,/,/,/,-79.7*,0.9%,/
O=C(Nc1cc(C(F)(F)F)ccc1-n1cncn1)c1ccc([N+](=O)[O-])o1,?,?,?,0.9,?,-38.5%
CN1C(=O)C(C)(C)N(C(=O)c2cccc([N+](=O)[O-])c2)c2ccccc21,110.0%,?,-4.5%,-13.6,7.6%,3.9%
N#C/C(=C1\C(=O)Nc2c(Cl)cc(Cl)cc21)c1nnc2n1CCCCC2,23.7%,?,-15.4%,5.0,-17.7%,7.5%
CC(C)c1ccc2oc(=O)cc(CN3CCCCC3)c2c1,7.38µM*,?,-24.7%,4.3,5.1%,-0.8%
COc1ccc(-c2cn(Cc3ccc(C(=O)NCc4ccc(C)cc4)cc3)c(C(C)N)n2)cc1 (stereo unspecified),11.7µM*,?,?,8.7,0.8%,0.4%
O=C(O)C1CCCC2CN3CCc4c([nH]c5ccccc45)C3C(O)C21 (stereo unspecified),-4.0%,?,-27.1%,-71.6*,-11.6%,5.5%
COc1ccc(C(=O)C(C)[n+]2ccc(C)c3ccccc32)cc1[N+](=O)[O-] (stereo unspecified),?,?,-20.9%,-86.4*,?,-0.8%
COCCn1c(SCC(=O)Nc2ccc(F)cc2)nc2ccccc2c1=O,-29.5%,0.0%,-18.9%,12.0,-1.1%,-0.9%
CCCCn1c(O)c(C(C)=NCCN2CCCCC2)c(=O)[nH]c1=O,?,?,-3.9%,-9.4,?,-0.7%
COc1ccccc1N(C)S(=O)(=O)c1ccc(C(=O)N2CCCc3ccccc32)cc1,13.1µM*,?,?,-35.4,-7.7%,-2.3%
CCC(C)NC(=O)CS(=O)Cc1nc(-c2cccc(C)c2)oc1C (stereo unspecified),/,33.0%,-9.1%,-11.6,25.1µM*,10.9%
Cc1nn(CC(=O)Nc2ccc(C(=O)N3CCCC3)cc2)c(=O)c2ccccc12,5.7%,9.28µM*,10.9%,46.9,2.1%,1.8%
Cc1ccc(C)c(-n2cc(-c3ccccc3)nc2SCC(=O)Nc2ccccc2)c1,/,/,/,-14.6,0.0%,/

# Screening results: PubChem BioAssay, National Center for Advancing Translational Sciences (NCATS)
